Screening data (PubChem)
Pf Dd2 growth = P. falciparum Dd2 growth inhibition. SYBR Green, 72 h; hits give low values. activity change, % at 10 µM. actives 2.3% (n = 94,000). AID 1159554; in the data active = activity change below about -80%; inconclusive = no clear call, values can overlap the other calls
C diff HTS = inhibitors of Clostridium difficile growth; Clostridium difficile clinical isolate growth, OD600, 24 h; hits give low values; growth activity, negative = inhibition, % at 16 µg/mL (by protocol); actives 0.25% (n = 86,000);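 active = mean growth activity at or below -80% and every replicate also at or below -80%; inconclusive = mean at or below -80% but some replicate above -80%; inactive = mean growth activity above -80%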;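 also: 0% = DMSO wells and -100% = levofloxacin 16 µg/mL wells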
T cruzi growth-1 = inhibitors of T. cruzi proliferation | inhibition, % at 8.34 µM | AID 624255 | actives 5.9% (n = 77,000) | T. cruzi beta-gal in NIH3T3, GalScreen luminescence, 90 h;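 active = mean inhibition above about 93%, with at least 55% of replicates each passing it, limit read from the data, passing the limit was not always enough; inconclusive = only one of those two conditions holds; inactive = neither condition holds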
T cruzi growth-2 = blocks T. cruzi growth in NIH3T3 host cells. actives 72% (n = 5,600). inhibition, % at 8.35 µM. T. cruzi beta-gal in NIH3T3, GalScreen luminescence, 90 h. shares compounds with T cruzi growth-1. AID 651739;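 active = mean replicate inhibition above about 95% and at least 55% of replicates individually reaching it, limit read from the data; inconclusive = only one of the two criteria is met; inactive = neither criterion is met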
T cruzi growth-3 = blocks T. cruzi growth in NIH3T3 host cells | T. cruzi beta-gal in NIH3T3, GalScreen luminescence, 90 h | actives 21% (n = 5,600) | shares compounds with T cruzi growth-1 | inhibition, % at 2.09 µM | AID 651740;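 active = mean inhibition above about 95%, with at least 55% of replicates also reaching it, limit read from the data; inconclusive = meets just one of the two conditions; inactive = meets neither condition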;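 also: plate controls were neutral control median for no effect and positive control median for full effect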
3T3 cytotox = cytotoxicity in mouse NIH/3T3 fibroblasts; shares compounds with T cruzi growth-1; NIH/3T3 viability, CellTiter-Glo ATP luminescence, 90 h; cytotoxicity (signal decrease), % at 8.35 µM; actives 14% (n = 5,600); AID 651742;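 active = mean signal decrease across replicates above about 35% based on untreated-well scatter, with enough replicates individually passing, limit read from the data; inconclusive = no rule stated though some were filed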;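 also: 0% = median of neutral control wells and 100% = median of positive control wells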
NIH3T3 tox 2 = kills mouse NIH/3T3 fibroblasts; shares compounds with T cruzi growth-1; NIH/3T3 viability, CellTiter-Glo ATP luminescence, 90 h; inhibition, % at 24.9 µM; actives 56% (n = 5,600); AID 651744;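 active = mean loss of cell viability signal at or above a set limit, and enough replicates individually reaching it; inconclusive = meets only the mean limit or only the replicate share; inactive = meets neither condition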;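 also: 0% = median of neutral control wells and 100% = median of positive control wells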
* marks the source's active call; other numbers are inactive results; ? = inconclusive; . = not tested or not shown. Hits are enriched below; roughly 6.7% of the tested compounds scored in any of these assays.

SMILES | Pf Dd2 growth | C diff HTS | T cruzi growth-1 | T cruzi growth-2 | T cruzi growth-3 | 3T3 cytotox | NIH3T3 tox 2
C[C@H]1CCCCO[C@H](CN(C)C(=O)Nc2ccccc2)[C@@H](C)CN([C@@H](C)CO)C(=O)c2cc(NC(=O)Nc3ccc(F)cc3)ccc2O1 | -27.2 | . | 18.9 | . | . | . | .
Cc1noc(C)c1S(=O)(=O)Nc1ccc2c(c1)CC(=O)N([C@H](C)CO)C[C@@H](C)[C@H](CN(C)Cc1ccc(C(=O)Nc3ccccc3N)cc1)O2 | -43.1 | 2.9 | . | . | . | . | .
COc1ccccc1S(=O)(=O)N[C@H]1CC[C@H](CCNC(=O)C2CCCC2)O[C@@H]1CO | 0.7 | -4.1 | . | . | . | . | .
COc1cccc(C#Cc2ccc3c(c2)O[C@H](CN(C)C(C)=O)[C@@H](C)CN([C@@H](C)CO)S3(=O)=O)c1 | -59.8 | -9.0 | ? | 102.2* | 51.0 | 12.3 | 49.4*
O=C(C[C@@H]1CC[C@H]2[C@@H](COC[C@H](O)CN2S(=O)(=O)c2cccc(Cl)c2)O1)Nc1ccc(-c2ccccc2)cc1 | -2.5 | -6.8 | ? | 110.0* | 71.5 | 22.3 | 105.3*
Cc1ccc(S(=O)(=O)N(C)C[C@@H]2OCCCC[C@H](C)Oc3ccc(NS(=O)(=O)c4ccc(Cl)cc4)cc3C(=O)N([C@@H](C)CO)C[C@@H]2C)cc1 | -41.2 | 3.1 | 117.6* | 103.8* | 115.3* | -5.2 | -18.1
CO[C@@H]1CN(C)C(=O)c2cc(NC(=O)NC(C)C)ccc2OC[C@@H](C)N(S(C)(=O)=O)C[C@H]1C | -2.0 | . | 86.6 | . | . | . | .
C[C@@H]1CCCCO[C@@H](CN(C)C(=O)NC2CCCCC2)[C@@H](C)CN([C@@H](C)CO)C(=O)c2cc(NS(=O)(=O)c3ccc(Cl)cc3)ccc2O1 | -25.5 | 3.3 | 98.6* | 103.3* | 11.0 | 3.0 | -17.3
Cc1cc(C(=O)Nc2cccc3c2O[C@@H](CN(C)C(=O)Nc2ccc(C(F)(F)F)cc2)[C@H](C)CN([C@H](C)CO)C3=O)n(C)n1 | -3.5 | -3.1 | -1.1 | . | . | . | .
O=C(Nc1ccccc1)N1CCCCN2[C@H](CO)[C@H](c3ccc(C#Cc4ccccn4)cc3)[C@H]2C1 | -25.1 | 11.7 | 103.6* | 99.1* | 61.2 | -8.4 | 13.3
C[C@@H]1CN([C@H](C)CO)S(=O)(=O)c2ccc(/C=C/c3ccccc3)cc2O[C@@H]1CN(C)C(=O)Nc1cccc(F)c1 | -66.0 | 11.9 | 124.1* | 101.4* | 108.3* | 22.2 | 29.6
Cc1ccccc1-c1cnc2c(c1)C(=O)N([C@@H](C)CO)C[C@H](C)[C@@H](CN(C)C(=O)c1ccncc1)O2 | 15.9 | 6.8 | 19.2 | . | . | . | .
C[C@@H]1CCCCO[C@H](CN(C)C(=O)Nc2ccccc2)[C@H](C)CN([C@@H](C)CO)C(=O)c2cc(NC(=O)Cc3ccccc3)ccc2O1 | -59.0 | . | 39.5 | . | . | . | .
C[C@@H]1CCCCO[C@@H](CN(C)C(=O)Nc2ccc(C(F)(F)F)cc2)[C@H](C)CN([C@@H](C)CO)C(=O)c2cc(NC(=O)Nc3ccc(C(F)(F)F)cc3)ccc2O1 | 8.2 | 17.7 | 115.7* | 99.0* | 113.0* | -17.4 | -25.0
C[C@H](CO)N1C[C@H](C)[C@@H](CN(C)C(=O)NC2CCCCC2)Oc2c(NC(=O)CCCCCC(=O)Nc3ccccc3N)cccc2C1=O | -23.6 | -0.3 | . | . | . | . | .
C[C@H](CO)N1C[C@H](C)[C@@H](CN(C)S(=O)(=O)c2ccccc2F)Oc2cc(C#Cc3cccc(F)c3)ccc2S1(=O)=O | -69.6 | 13.4 | 106.6* | 98.8* | 116.0* | 26.3 | 42.5*
Cc1noc(C)c1NC(=O)Nc1ccc2c(c1)C(=O)N(C)[C@@H]1CC[C@@H](CC(=O)N[C@@H]3CCN(Cc4ccccc4)C3)O[C@H]1CO2 | -11.7 | -10.4 | -21.9 | . | . | . | .
C[C@@H]1CN([C@H](C)CO)C(=O)c2cc(NS(=O)(=O)c3cccs3)ccc2O[C@H]1CN(C)Cc1ccc(-c2ccccc2)cc1 | 0.8 | -7.0 | 19.1 | . | . | . | .
CC(C)C#Cc1ccc2c(c1)O[C@H](CN(C)C(=O)Cc1ccccn1)[C@@H](C)CN([C@H](C)CO)S2(=O)=O | -37.0 | 6.3 | 48.2 | . | . | . | .
COc1ccc(CN(C)C[C@H]2Oc3ccc(NS(=O)(=O)c4ccc(Cl)cc4)cc3CC(=O)N([C@@H](C)CO)C[C@@H]2C)cc1 | -50.6 | -29.1 | 106.6* | 96.6* | 79.2 | 4.6 | 85.7*
